# Results: PubChem BioAssay
# The source made the active and inactive calls.
# Tests used:
# [1] = E. coli DRC41 culture turbidity changes, primary screen, E. coli filamentation inducer project, strain DRC41, OD650, 48 h (AID 1152);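 further: E. coli MC1000 strain DRC41 lacking acrAB efflux pump and sulA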; details: E. coli DRC41 (acrAB sulA), higher = more signal, called active from +8 up or from −8 down
# [2] = small-molecule binders of probe aLefty1, primary screen, biochemical, small-molecule microarray, 635/667 nm fluorescence (AID 1153); details: higher = more signal;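 further: score merges spot fluorescence with signal-to-noise ratio from the scanned slide images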
# [3] = PSAC antagonists in infected red cells, primary screen, cell-based, P. falciparum Indochina, OD700, 1 h (AID 1154); details: P. falciparum Indochina infected RBC osmotic lysis, higher = more signal, called active from +8 up or from −8 down
# [4] = PSAC antagonists in infected red cells, primary screen, cell-based, P. falciparum Indochina, OD700, 2 h (AID 1155);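 further: lysis reports solute entry through the parasite surface anion channel PSAC; channel blockers reduce lysis of infected cells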; details: P. falciparum Indochina infected erythrocytes, osmotic lysis OD700; higher = more signal, called active from +8 up or from −8 down
# [5] = osmotic lysis modulators in infected erythrocytes, primary screen, PSAC antagonist project, cell-based, P. falciparum Indochina, OD700, 3 h (AID 1156); details: higher = more signal, called active from +8 up or from −8 down
# [6] = PSAC antagonists in infected red cells, primary screen, cell-based, P. falciparum Indochina, OD700, 18 h (AID 1157); details: P. falciparum Indochina infected erythrocytes, osmotic lysis OD700, 18 h; higher = more signal, called active from +8 up or from −8 down
# [7] = modulators of S6 phosphorylation in cells, primary screen, cell-based, A549, cytoblot, luminescence, serum-stimulated (AID 1158); details: A549 phospho-S6 cytoblot, 5 h, higher = more signal;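 further: serum-stimulated A549 lung adenocarcinoma cells; signal is phosphorylated S6 detected by cytoblot immunostaining with HRP secondary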
# [8] = target: NADPH oxidase 2 (Homo sapiens) (UniProt P04839); assay: NOX2-dependent H2O2 signal modulators, primary screen, NOX inhibitor project, cell-based, HEK293-NOX2, PMA-stimulated, Amplex Red fluorescence (AID 1159); details: 45 min, higher = more signal, called active from +8 up or from −8 down; further: test concentration not given here
# [9] = target: NADPH oxidase 4 (Homo sapiens) (UniProt Q9NPH5); assay: NOX4-dependent H2O2 signal modulators, primary screen, NOX inhibitor project, cell-based, HEK293-NOX4, tetracycline-induced, Amplex Red fluorescence (AID 1160); details: 45 min, higher = more signal, called active from +8 up or from −8 down
# [10] = target: NADPH oxidase 5 (Homo sapiens) (UniProt Q96PH1); assay: NOX5-dependent H2O2 signal modulators, primary screen, NOX inhibitor project, cell-based, HEK293-NOX5, Amplex Red fluorescence (AID 1161); details: HEK293-NOX5, ionomycin, 45 min, higher = more signal
# Chain of NADPH oxidase 5 (Homo sapiens) (Q96PH1 whole entry, looked up): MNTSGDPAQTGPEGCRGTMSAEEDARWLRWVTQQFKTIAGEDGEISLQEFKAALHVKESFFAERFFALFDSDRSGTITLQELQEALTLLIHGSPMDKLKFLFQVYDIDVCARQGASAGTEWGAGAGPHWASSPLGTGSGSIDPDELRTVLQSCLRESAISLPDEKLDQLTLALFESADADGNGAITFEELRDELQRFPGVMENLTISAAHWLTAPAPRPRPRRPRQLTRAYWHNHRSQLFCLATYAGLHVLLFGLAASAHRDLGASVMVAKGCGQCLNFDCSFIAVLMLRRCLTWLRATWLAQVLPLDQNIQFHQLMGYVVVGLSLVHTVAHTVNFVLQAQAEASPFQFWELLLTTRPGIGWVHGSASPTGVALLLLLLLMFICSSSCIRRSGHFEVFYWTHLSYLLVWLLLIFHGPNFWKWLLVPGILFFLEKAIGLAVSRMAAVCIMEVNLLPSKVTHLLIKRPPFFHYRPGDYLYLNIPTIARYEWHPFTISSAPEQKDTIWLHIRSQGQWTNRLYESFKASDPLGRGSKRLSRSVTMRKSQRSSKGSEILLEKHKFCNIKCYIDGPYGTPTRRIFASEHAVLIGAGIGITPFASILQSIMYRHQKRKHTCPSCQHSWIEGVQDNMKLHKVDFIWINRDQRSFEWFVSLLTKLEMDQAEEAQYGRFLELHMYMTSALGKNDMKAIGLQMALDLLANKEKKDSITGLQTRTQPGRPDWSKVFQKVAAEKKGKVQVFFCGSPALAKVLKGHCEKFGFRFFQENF
# Chain of NADPH oxidase 2 (Homo sapiens) (P04839 whole entry, looked up): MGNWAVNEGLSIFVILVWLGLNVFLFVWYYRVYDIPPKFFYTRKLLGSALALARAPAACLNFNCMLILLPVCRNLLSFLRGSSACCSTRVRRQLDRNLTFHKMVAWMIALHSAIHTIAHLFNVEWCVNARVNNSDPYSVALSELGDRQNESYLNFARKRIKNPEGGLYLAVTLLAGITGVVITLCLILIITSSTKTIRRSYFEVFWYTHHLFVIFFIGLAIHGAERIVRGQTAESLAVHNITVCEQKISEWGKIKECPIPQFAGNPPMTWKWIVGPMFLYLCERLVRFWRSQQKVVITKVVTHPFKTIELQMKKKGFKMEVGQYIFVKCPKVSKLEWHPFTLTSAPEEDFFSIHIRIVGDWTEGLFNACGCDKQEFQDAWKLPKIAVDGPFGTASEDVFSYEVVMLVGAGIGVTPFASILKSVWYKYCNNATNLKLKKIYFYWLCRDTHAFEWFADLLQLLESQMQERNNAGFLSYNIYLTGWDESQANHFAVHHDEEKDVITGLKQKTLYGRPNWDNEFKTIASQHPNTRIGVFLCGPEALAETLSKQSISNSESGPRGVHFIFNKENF
# Chain of NADPH oxidase 4 (Homo sapiens) (Q9NPH5 whole entry, looked up): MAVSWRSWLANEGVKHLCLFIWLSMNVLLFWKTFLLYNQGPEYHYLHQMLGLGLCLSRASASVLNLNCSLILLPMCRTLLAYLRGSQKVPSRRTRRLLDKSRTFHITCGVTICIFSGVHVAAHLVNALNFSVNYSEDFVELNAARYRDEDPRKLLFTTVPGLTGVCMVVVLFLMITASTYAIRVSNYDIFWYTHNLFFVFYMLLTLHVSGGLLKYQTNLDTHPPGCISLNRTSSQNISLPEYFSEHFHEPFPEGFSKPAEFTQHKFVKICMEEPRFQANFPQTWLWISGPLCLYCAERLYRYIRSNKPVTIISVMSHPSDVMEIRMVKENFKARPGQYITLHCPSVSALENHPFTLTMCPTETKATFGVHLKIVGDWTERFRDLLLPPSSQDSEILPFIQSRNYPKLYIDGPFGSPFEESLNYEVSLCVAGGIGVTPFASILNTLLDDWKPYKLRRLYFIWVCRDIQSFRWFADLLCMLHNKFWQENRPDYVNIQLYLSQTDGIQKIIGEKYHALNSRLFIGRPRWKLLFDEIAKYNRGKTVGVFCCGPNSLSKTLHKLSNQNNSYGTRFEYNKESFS
SMILES,z-score [1],composite z-score [2],z-score [3],z-score [4],z-score [5],z-score [6],z-score [7],z-score [8],z-score [9],z-score [10]
CCCCNC(=O)c1ccc(C#CC(C)(C)C)c(OC(C)=O)c1,0.567 (inactive),-0.148,4.63 (inactive),0.802 (inactive),2.09 (inactive),0.181 (inactive),0.355,-0.137 (inactive),0.344 (inactive),0.416
CCOC(=O)C=Cc1cccc(C)c1O,-0.718 (inactive),-0.0011,9 (active),-0.0712 (inactive),0.193 (inactive),-2.11 (inactive),1.52,-5.05 (inactive),-4.89 (inactive),-4.98
CC(C)c1ccc(NN2C(C(O)c3ccc(C#N)cc3)C=CC3C(=O)N(c4ccccc4)C(=O)C32)cc1 (stereo not given),-1.6 (inactive),0.418,15.4 (active),2.64 (inactive),0.567 (inactive),1.27 (inactive),-1.05,-1.46 (inactive),-3.24 (inactive),-2.38
CCCCN1CC=CC23O[C@@H]4/C=C\CCCOC(=O)C4[C@H]2C(=O)N(CCO)[C@@H]3C1=O (stereo not given in full),1.18 (inactive),-0.297,0.978 (inactive),1.05 (inactive),0.504 (inactive),0.628 (inactive),-0.246,1.28 (inactive),0.314 (inactive),1.5
C=CCOC(=O)[C@@]1(Cc2ccccc2)C[C@H]2CO[C@H](c3ccc(OC)cc3)N2C1=O,-0.0282 (inactive),-0.338,1.36 (inactive),0.522 (inactive),-0.256 (inactive),0.0894 (inactive),-0.673,0.826 (inactive),-0.213 (inactive),-1.93
CC(C)c1ccc(NN2C(C(O)c3ccc(F)cc3)C=CC3C(=O)N(c4ccccc4)C(=O)C32)cc1 (stereo not given),-0.601 (inactive),0.498,3.82 (inactive),1.76 (inactive),0.0964 (inactive),1.44 (inactive),-1.05,-1.15 (inactive),-2.78 (inactive),-2.6
CCOC(=O)C1=C[C@@H](C(C)C)N(S(=O)(=O)c2ccc(C)cc2)[C@H]1c1ccc(C(F)(F)F)cc1,-1.58 (inactive),0.2,0.172 (inactive),0.279 (inactive),-0.422 (inactive),0.0209 (inactive),-0.696,-0.116 (inactive),0.024 (inactive),0.599
NC(=O)NCC#Cc1ccc2c(c1)[C@]1(C(=O)N2)[C@H](c2ccccc2OCCO)N2[C@H](c3ccccc3)[C@H](c3ccccc3)OC(=O)[C@H]2[C@@H]1C(=O)NC[C@H](O)c1ccccc1,2.83 (inactive),-0.103,0.925 (inactive),-0.918 (inactive),-0.313 (inactive),-1.54 (inactive),2.83,1.74 (inactive),0.869 (inactive),0.062
C=CC[C@]1(C(=O)N2CCOCC2)COC(c2ccc(OCCCO)cc2)=N1,0.323 (inactive),0.43,5.33 (inactive),0.2 (inactive),0.638 (inactive),0.301 (inactive),0.0334,-2.25 (inactive),-0.335 (inactive),-0.859
O=C1C2C=CC(C(O)C3CC=CCC3)N(Nc3ccccc3)C2C(=O)N1c1ccccc1 (stereo not given),-1.5 (inactive),0.663,3.38 (inactive),-0.228 (inactive),1.53 (inactive),-1.33 (inactive),0.879,-3.1 (inactive),-4.95 (inactive),-6.07
COC(=O)[C@@]1(Cc2ccc(F)cc2)[C@H]2c3cc(C(=O)N4CCCC4)n(Cc4ccc(C)c(F)c4F)c3C[C@H]2CN1C(=O)c1ccccc1,-1.31 (inactive),0.746,5.03 (inactive),0.806 (inactive),0.598 (inactive),1.06 (inactive),-0.389,-4.01 (inactive),-7.95 (inactive),-7.01
CCOc1cc(C(O)C2C=CC3C(=O)NC(=O)C3N2Nc2ccc(Cl)cc2Cl)ccc1O (stereo not given),-1.36 (inactive),-0.101,0.588 (inactive),0.0352 (inactive),0.0675 (inactive),1.1 (inactive),-1.04,-1.26 (inactive),-1.88 (inactive),-2.05
C=CC[C@@H](OC(=O)Nc1ccc(SC)cc1)c1ccc(O)c(F)c1,0.959 (inactive),-0.0573,24.1 (active),6.56 (inactive),1.9 (inactive),1.04 (inactive),0.42,-5.77 (inactive),-2.85 (inactive),-3.25
CO[C@H]1O[C@H](CO)[C@@H](OC(=O)Nc2ccccc2)[C@H](OC(=O)c2cc3ccccc3[nH]2)[C@H]1OC(=O)c1cc2ccccc2[nH]1,0.541 (inactive),0.214,0.909 (inactive),-0.795 (inactive),0.447 (inactive),-0.758 (inactive),1.27,-6.27 (inactive),-0.405 (inactive),-2.16
O=C(O)[C@@H]1[C@@H]2C(=O)N(c3ccccc3)C(=O)[C@@H]2C[C@@H]1Sc1ccccc1,-1.52 (inactive),-0.0573,0.919 (inactive),0.544 (inactive),0.0175 (inactive),0.631 (inactive),-0.381,0.312 (inactive),-0.541 (inactive),-0.295
CC1=C2[C@@H](CCc3ccccc3)OB(O)C[C@@H]2[C@@H]2C(=O)N(C)C(=O)[C@@H]2C1,-0.155 (inactive),0.035,1.45 (inactive),0.454 (inactive),-0.249 (inactive),0.255 (inactive),-0.391,0.162 (inactive),0.234 (inactive),-0.54
CCCNC(=O)[C@@]1(Sc2ccc(C)cc2)CC(=O)N(C2Cc3ccccc3C2)[C@@H]1c1ccc(CO)cc1I,0.815 (inactive),0.844,9.9 (active),2.14 (inactive),-0.377 (inactive),0.695 (inactive),-0.303,0.716 (inactive),-0.892 (inactive),0.67
CC[C@@H]1O[Si](C(C)C)(C(C)C)c2c1cc(-c1cc(C)c(OC)c(C)c1)nc2-c1ccc(Oc2ccccc2)cc1,-0.109 (inactive),0.0101,-0.261 (inactive),0.26 (inactive),0.827 (inactive),0.311 (inactive),0.189,-1.36 (inactive),-0.672 (inactive),-2.04
CC(=O)N1CC2(CC2)CC1c1ccccc1 (stereo not given),-1.35 (inactive),0.433,-0.0747 (inactive),0.635 (inactive),0.539 (inactive),0.715 (inactive),-0.0482,-0.328 (inactive),-1.08 (inactive),-2.74
CCOC(=O)C[C@H]1[C@H](OC(=O)c2ccc(C(=O)c3ccccc3)cc2)[C@@H](NC(=O)c2ccc3ccccc3n2)c2cc(OCCCO)ccc2N1C(=O)Cc1ccc(OC)cc1,-1.61 (inactive),0.0782,-0.17 (inactive),0.313 (inactive),1.57 (inactive),0.802 (inactive),0.793,-1.71 (inactive),-0.298 (inactive),-0.856
COC(=O)[C@@]1(Cc2ccccc2)[C@H]2c3cc(C(=O)N4CCCC4)n(CCc4ccccn4)c3C[C@H]2CN1C(=O)c1ccccc1,-1.5 (inactive),0.928,1.93 (inactive),0.0978 (inactive),1.54 (inactive),0.569 (inactive),-0.266,0.267 (inactive),0.311 (inactive),-3.01
CO[C@H]1O[C@H](CO)[C@@H](OC(=O)CCc2ccccc2)[C@@H]2OC(=O)[C@@H](Cc3ccccc3)C/C=C/C[C@H](Cc3ccccc3)C(=O)O[C@@H]12,0.453 (inactive),-0.0054,4.5 (inactive),0.829 (inactive),1.23 (inactive),0.546 (inactive),0.658,-4.56 (inactive),-0.97 (inactive),-2
